# Compound activity: PubChem BioAssay, The Scripps Research Institute Molecular Screening Center
# CHO-K1 Ca antag: counter-screen for M1 antagonists: effect in parental CHO-K1 cells; 360,000 tested, 0.6% active; ATP-induced calcium, Fluo-8 fluorescence; inhibition, % at 3 µM;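 active = inhibition above a per-plate cutoff, the plate's mean sample inhibition plus 3 SD, cut at about 24% in these data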;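 also: 0% = DMSO plus EC80 ATP and 100% = DMSO alone without ATP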
# CHO-K1 Ca PAM: M1 PAM counterscreen hit in parental CHO-K1 cells. ATP EC20, Fluo-8 calcium fluorescence; 0% at ATP EC20, 100% at ATP max. activation, % at 3 µM. 360,000 tested, 0.02% active. AID 602247;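 active = activation above the run cutoff, the mean activation of all test compounds plus 3 SD, cut at about 40% in these data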;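 also: peak over basal fluorescence ratio in a 140 s read after ATP addition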
# M1 PAM: positive allosteric modulators of human M1 muscarinic receptor; P11229; CHO-K1 hM1, Fluo-8 calcium fluorescence, ACh EC20; 0% = ACh EC20, 100% = maximal ACh; activation, % at 3 µM; 360,000 tested, 0.088% active; in the data active = activation above about 19%, passing the limit was not always enough
# Target sequence (P11229 whole entry, looked up): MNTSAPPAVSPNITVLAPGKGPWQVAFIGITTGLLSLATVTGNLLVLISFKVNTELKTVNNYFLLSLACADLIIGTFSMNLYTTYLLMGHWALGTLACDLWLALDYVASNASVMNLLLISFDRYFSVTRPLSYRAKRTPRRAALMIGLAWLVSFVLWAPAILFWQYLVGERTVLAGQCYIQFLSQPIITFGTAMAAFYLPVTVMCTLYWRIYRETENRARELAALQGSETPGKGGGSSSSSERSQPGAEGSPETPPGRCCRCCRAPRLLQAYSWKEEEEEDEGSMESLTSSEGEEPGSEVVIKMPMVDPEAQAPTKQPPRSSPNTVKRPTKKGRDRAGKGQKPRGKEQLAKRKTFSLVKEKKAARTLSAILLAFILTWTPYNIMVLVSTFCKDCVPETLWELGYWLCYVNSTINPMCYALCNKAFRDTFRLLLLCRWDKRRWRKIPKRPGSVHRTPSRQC
# M1 ag parental: counter-screen for M1 agonists: effect in parental CHO-K1 cells. AID 602248. Fluo-8 calcium fluorescence; scaled to maximal ATP response, vehicle zero. activation, % at 3 µM. 360,000 tested, 0.48% active; in the data active = activation above about 15%;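 also: untransfected CHO-K1 host cells lacking M1 receptor as counterscreen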
# CHRM1 antagonist: human CHRM1 antagonism | 360,000 tested, 1.3% active | inhibition, % at 3 µM | P11229 | CHO-K1 hM1, Fluo-8 calcium fluorescence, ACh EC80 antagonist;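 active = percent inhibition above its own plate's cutoff, namely the mean of that plate's compound wells plus 3 SD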;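 also: peak over basal fluorescence ratio during 140 s after agonist addition; 0% = ACh EC80 plus DMSO and 100% = DMSO alone without agonist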
# M1 ag: activates human CHRM1 receptor. P11229. CHO-K1 hM1, Fluo-8 calcium fluorescence, agonist mode; 0% DMSO, 100% acetylcholine EC100. activation, % at 3 µM. 360,000 tested, 0.33% active;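 active = activation above the run's mean compound activation plus 3 SD, cut at about 16% in these data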;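 also: peak over basal fluorescence ratio within a 140 s kinetic read after compound addition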
# Numbers without * were called inactive. Only some compounds are listed: those with a hit (about 2.3% of all), similar ones and a draw of the others.
SMILES,CHO-K1 Ca antag,CHO-K1 Ca PAM,M1 PAM,M1 ag parental,CHRM1 antagonist,M1 ag
CCOC(=O)c1csc(-c2snnc2C)n1,0,10,3,17*,-10,3
O=C(CN1C(=O)NC(c2ccccc2)(c2ccccc2)C1=O)NCc1ccco1,-10,23,9,1,-9,-1
COCCOC(=O)c1c(C)n(C)c2ccc(OC(=O)c3ccccc3F)cc12,-2,0,1,4,-12,-1
CCOC(=O)C1CCCN(C(=O)COc2ccccc2O)C1 (stereo not given),-11,18,-23,0,62*,74*
N#C/C(=C/c1ccc(O)cc1)C(=O)NCc1ccc(Cl)cc1,5,-15,3,2,7,8
O=C(Nc1ccon1)Nc1cc(Cl)ccc1Cl,0,4,15,0,-16,1
Cc1nccn1CC(O)Cn1c2ccccc2c2ccccc21 (stereo not given),-10,23,-21,1,36*,-5
CCOC(=O)c1[nH]c(CN2CCN(c3ccc(OC)cc3)CC2)c(C(=O)OCC)c1C,-17,5,-1,10,3,16*
NC(=O)C(CCCCN1CCCCC1)(c1ccccc1)c1ccccc1,-10,8,-30,0,83*,-8
Cn1cc(CNC(=O)c2cc(-c3ccccc3)nc3ccc(Br)cc23)cn1,-7,14,-10,3,9,-8
COc1ccc(NC(=O)CNC(=O)C23CC4CC(CC(C4)C2)C3)c(OC)c1,1,-14,7,0,-9,-2
CC(Nc1ncnc2sccc12)c1ccccc1 (stereo not given),23,6,-12,16*,25,3
CC(C)(C)NC(=O)c1ccccc1-c1nc2ccccc2s1,0,9,5,33*,-5,18*
CCOc1ncccc1C(=O)Nc1cc(S(=O)(=O)N2CCCCCC2)ccc1OC,3,-5,1,0,-2,-3
CN(C/C=C/c1ccccc1[N+](=O)[O-])Cc1ccccc1,-6,-1,-30,0,55*,-10
CCN(CC)CCN1C(=O)C2C3c4ccccc4C(c4ccccc43)C2C1=O (stereo not given),-15,21,7,1,-28,-6
CCC(=O)NC(=S)NNC(=O)c1ccc(OC)cc1,-12,-3,-1,0,0,-4
C#CC[N+](C)(C)CCCCCCCCCCCC,-7,29,-26,24*,56*,-14
Cc1cc(C(=O)NCc2ccc3c(c2)OCO3)ccc1[N+](=O)[O-],-12,8,4,23*,-2,4
Cc1cccc(C)c1NC(=O)C(=O)NCCc1c[nH]c2ccccc12,-15,18,7,8,-32,17*
CC(=O)Nc1cc2c(cc1Cl)-c1ccccc1C2,26*,-13,7,1,-8,1
O=C(CSc1nnc(NC(=O)c2ccccc2F)s1)NC1CC1,-18,19,1,0,-7,-2
Cc1cc(NC(=O)c2ccc3c(c2)C(=O)N(C2CCCCC2)C3=O)no1,-10,13,5,0,-7,-2
CCOC(=O)CC1CCCCN1C(=O)c1cc(COc2cccc3cnccc23)on1 (stereo not given),45*,-29,-20,20*,72*,6
C[C@@H]1CN([C@@H](C)CO)C(=O)c2cc(C#CCN(C)C)cnc2O[C@H]1CN(C)Cc1ccc2c(c1)OCO2,-5,2,-30,0,62*,-11
SMILES,CHO-K1 Ca antag,CHO-K1 Ca PAM,M1 PAM,M1 ag parental,CHRM1 antagonist,M1 ag
O/N=C(/c1ccccc1)c1cc2cc(Br)cc(Br)c2o1,-9,5,21,2,-24,-1
Cc1cc2cc(CNC(=O)c3ccc(S(=O)(=O)N4CCCC4)cc3)ccc2n1C,7,21,-28,2,73*,-11
N#Cc1c(NC(=O)c2ccc(-c3ccccc3[N+](=O)[O-])o2)sc2c1CCCC2,28*,-6,8,-1,-14,4
COc1ccc(N(C)S(=O)(=O)c2cccc(C(=O)Nc3ccc4c(c3)OCCO4)c2)cc1,8,-9,-2,6,12,-1
CSCCC1NC(=O)N(C(C)C(=O)Nc2cc(Cl)cc(Cl)c2)C1=O (stereo not given),-10,3,3,1,-5,-6
CCn1nc(C)c(CN2CCCC(C(=O)c3cccc(OC(C)C)c3)C2)c1C (stereo not given),-2,10,-31,6,95*,-11
CN(C)c1ccc(C(C(=O)NCC2CCCO2)N(Cc2ccccc2)C(=O)c2snc(C(N)=O)c2N)cc1 (stereo not given),0,8,-12,7,26*,0
Clc1ccc(-c2cnc3n2CCCCC3)cc1,-17,18,-22,4,41*,-7
COc1cccc(-c2c(NC(=O)c3ccco3)n(-c3ccc(C)cc3)nc(C)c2=O)c1,32*,-6,9,0,-1,-1
COC(=O)[C@H](Cc1c[nH]c2ccccc12)NC(=O)Cc1c[nH]c2ccccc12,-6,8,4,13,-8,2
CC(C)C[C@H]1CNC(=S)N1CC1CCN(CC2CCC(C(C)(C)C)CC2)CC1 (stereo not given in full),-6,9,-31,1,76*,-10
COc1ccc(NC(=O)c2ccc(NC(=O)COC(=O)c3cnc(C)cn3)cc2)cc1,-12,-8,0,0,2,-4
CCC(C(=O)NCCC(C)C)n1ccc2cc(S(=O)(=O)N3CCCCC3)ccc21 (stereo not given),13,-19,-20,13,45*,1
CN1CCN(c2ccccc2/C=C2/C(=O)Nc3ccccc32)CC1,-5,10,-30,0,89*,-11
COc1ccc2nc(SCC(=O)NCc3ccc(S(N)(=O)=O)cc3)[nH]c2c1,-14,-7,3,1,12,-4
Cc1cccc(OCC(=O)NCc2ccc(F)cc2)c1,24*,-22,6,0,-3,-6
Nc1c(C(=O)NCCN2CCOCC2)c2nc3ccccc3nc2n1-c1cccc(F)c1,-5,15,0,2,6,-4
CC1CCC(NC(=O)COc2ccc(C(=O)c3ccccc3)cc2)CC1 (stereo not given),4,-1,10,2,-17,-2
N/C(=N\OC(=O)CSc1ccccc1)c1ccccn1,-6,8,28*,0,-24,-1
CC(=O)c1c(C)oc2ccc(N(C(C)=O)S(=O)(=O)c3ccc(F)cc3C)cc12,-8,15,11,1,-12,-3
CC1CCCCC1NS(=O)(=O)c1ccc2c(c1)CC(=O)N2C (stereo not given),-1,-11,3,1,-6,-1
